Holding throughout (assay): DAPPL (digital affinity profiling via proximity ligation, sequencing); 10 mM Tris-HCl pH 7.5, 50 mM NaCl, 1 mM DTT, 4% glycerol, room temperature, 30 min; GST-TFs on glutathione beads, 16-mer random dsDNA library, 0.1% formaldehyde crosslink after washing; high values mean tight binding
Conditions in all cases: protein: recombinant; tags: N-terminal GST; dsDNA, one strand shown

Test [1] has as its target T1, ERF (Homo sapiens, UniProt P50548 1-548).
T1 sequence: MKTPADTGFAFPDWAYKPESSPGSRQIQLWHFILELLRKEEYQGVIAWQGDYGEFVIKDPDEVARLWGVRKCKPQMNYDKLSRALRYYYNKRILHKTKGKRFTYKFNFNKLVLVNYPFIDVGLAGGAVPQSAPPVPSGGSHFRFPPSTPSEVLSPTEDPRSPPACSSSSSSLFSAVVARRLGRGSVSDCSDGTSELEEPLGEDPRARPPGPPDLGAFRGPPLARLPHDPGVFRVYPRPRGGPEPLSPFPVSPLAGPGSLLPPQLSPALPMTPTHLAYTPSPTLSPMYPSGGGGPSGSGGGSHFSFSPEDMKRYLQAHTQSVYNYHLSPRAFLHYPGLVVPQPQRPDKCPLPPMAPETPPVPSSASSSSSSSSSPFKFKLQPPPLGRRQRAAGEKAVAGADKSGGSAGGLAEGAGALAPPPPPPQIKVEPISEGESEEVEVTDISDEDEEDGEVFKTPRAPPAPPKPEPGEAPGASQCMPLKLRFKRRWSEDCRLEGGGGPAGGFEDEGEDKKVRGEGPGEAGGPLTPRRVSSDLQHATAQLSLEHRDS
An outline of the steps:
(§1)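 GST fusions of human transcription factors were expressed in yeast and captured with glutathione beads. Once given DNA barcodes and pooled alongside a tag-only sample, they were incubated for 30 min at room temperature with 200 nmole of a random double-stranded 16-mer DNA library in Tris/NaCl/DTT/glycerol buffer, then washed, crosslinked (0.1% formaldehyde), proximity-ligated, PCR-amplified and sequenced on an Illumina NextSeq500. The binding signal of each hexamer is its read frequency for a factor divided by its frequency for the tag-only sample.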

For test [2], the target named is T2, ETV3L (Homo sapiens, UniProt Q6ZN32 1-361).
T2 sequence: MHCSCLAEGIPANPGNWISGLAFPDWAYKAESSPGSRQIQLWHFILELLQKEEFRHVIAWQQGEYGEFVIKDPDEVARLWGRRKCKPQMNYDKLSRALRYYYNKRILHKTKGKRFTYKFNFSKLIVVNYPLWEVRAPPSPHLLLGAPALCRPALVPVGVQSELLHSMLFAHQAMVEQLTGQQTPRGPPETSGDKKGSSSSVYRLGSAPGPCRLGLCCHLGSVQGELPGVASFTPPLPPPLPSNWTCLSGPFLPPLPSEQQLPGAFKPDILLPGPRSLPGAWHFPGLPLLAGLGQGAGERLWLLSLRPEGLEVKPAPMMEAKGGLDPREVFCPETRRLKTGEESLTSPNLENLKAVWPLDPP
An outline of the steps:
as §1

Test [3] addresses T3, ETS2 (Homo sapiens, UniProt P15036 1-469).
T3 sequence: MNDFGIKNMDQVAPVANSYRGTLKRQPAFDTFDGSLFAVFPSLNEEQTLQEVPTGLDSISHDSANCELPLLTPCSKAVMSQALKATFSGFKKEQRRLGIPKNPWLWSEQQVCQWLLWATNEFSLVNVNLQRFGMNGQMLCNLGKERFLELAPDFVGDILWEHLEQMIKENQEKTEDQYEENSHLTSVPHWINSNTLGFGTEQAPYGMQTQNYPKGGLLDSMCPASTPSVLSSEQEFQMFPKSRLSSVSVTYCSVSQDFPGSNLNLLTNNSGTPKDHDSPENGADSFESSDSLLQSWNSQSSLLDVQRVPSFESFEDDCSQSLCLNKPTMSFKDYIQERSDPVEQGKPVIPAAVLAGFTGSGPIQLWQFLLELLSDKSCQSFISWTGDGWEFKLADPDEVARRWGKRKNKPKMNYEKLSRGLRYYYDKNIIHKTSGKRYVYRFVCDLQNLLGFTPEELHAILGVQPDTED
An outline of the steps: as §1

Test [4] addresses T4, SPDEF (Homo sapiens, UniProt O95238 1-335).
T4 sequence: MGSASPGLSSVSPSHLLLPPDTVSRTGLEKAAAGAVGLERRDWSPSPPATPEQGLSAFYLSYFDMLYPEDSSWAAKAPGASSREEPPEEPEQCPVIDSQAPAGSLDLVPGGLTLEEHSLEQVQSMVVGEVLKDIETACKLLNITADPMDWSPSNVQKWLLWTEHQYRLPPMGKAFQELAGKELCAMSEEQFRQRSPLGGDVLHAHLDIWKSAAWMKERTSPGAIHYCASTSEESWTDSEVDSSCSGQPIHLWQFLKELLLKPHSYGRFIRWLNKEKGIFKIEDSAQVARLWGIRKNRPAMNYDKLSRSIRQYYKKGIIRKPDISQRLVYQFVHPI
An outline of the steps: as §1

Test [5] addresses T5, ETV7 (Homo sapiens, UniProt Q9Y603 1-341).
T5 sequence: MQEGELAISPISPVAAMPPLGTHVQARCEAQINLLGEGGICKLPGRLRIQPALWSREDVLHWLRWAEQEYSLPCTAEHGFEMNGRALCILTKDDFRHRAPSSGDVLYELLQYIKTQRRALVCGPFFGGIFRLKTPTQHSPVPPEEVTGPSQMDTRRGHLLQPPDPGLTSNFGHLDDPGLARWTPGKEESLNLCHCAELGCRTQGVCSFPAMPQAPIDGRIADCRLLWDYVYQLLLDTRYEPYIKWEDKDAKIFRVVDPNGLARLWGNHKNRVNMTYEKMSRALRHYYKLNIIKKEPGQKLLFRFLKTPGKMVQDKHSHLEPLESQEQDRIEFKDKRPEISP
An outline of the steps: as §1

In test [6] the target is T6, ELF5 (Homo sapiens, UniProt Q9UKW6-2 1-255).
T6 sequence: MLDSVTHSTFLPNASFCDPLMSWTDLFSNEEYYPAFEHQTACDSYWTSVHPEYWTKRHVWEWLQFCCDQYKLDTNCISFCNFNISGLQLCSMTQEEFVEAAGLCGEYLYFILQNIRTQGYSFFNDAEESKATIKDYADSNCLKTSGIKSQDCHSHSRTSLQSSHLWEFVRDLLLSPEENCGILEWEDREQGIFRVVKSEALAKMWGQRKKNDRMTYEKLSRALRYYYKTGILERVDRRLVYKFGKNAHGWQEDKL
An outline of the steps: as §1

The target of test [7] is T7, ETV3 (Homo sapiens, UniProt P41162-2 1-143).
T7 sequence: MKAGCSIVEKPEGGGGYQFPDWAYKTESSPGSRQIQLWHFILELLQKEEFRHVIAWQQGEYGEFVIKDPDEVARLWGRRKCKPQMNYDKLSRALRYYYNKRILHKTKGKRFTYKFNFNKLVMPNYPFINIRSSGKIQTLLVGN
An outline of the steps:
as §1

The target of test [8] is ETV6 (Homo sapiens, UniProt P41212 1-452). An outline of the steps:
as §1

Chain of ETV6 (P41212 whole entry): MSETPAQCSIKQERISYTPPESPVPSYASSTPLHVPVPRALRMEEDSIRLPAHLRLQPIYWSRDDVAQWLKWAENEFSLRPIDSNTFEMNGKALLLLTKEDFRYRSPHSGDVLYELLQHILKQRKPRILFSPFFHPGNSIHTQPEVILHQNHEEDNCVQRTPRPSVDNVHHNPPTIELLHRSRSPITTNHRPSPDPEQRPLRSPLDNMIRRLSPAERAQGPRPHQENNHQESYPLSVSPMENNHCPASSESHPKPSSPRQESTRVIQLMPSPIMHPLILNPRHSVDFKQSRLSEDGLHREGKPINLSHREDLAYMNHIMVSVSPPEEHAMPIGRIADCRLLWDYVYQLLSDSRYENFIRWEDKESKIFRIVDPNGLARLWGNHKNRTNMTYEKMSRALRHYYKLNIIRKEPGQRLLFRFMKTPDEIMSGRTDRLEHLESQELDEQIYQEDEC

Regarding CTGCCC, the binding signal in test [1] was 1.16 fold enrichment (6-mer frequency, TF over GST control); in test [2], 1.22 fold enrichment (6-mer frequency, TF over GST control); in test [3], 1.21 fold enrichment (6-mer frequency, TF over GST control); in test [4] it was 1.23 fold enrichment (6-mer frequency, TF over GST control); in test [5], 1.15 fold enrichment (6-mer frequency, TF over GST control); in test [6], 1.19 fold enrichment (6-mer frequency, TF over GST control). Further, the binding signal in test [7] was 1.37 fold enrichment (6-mer frequency, TF over GST control); in test [8] it was 1.16 fold enrichment (6-mer frequency, TF over GST control).

As for GCCACT, the binding signal was 1.16 fold enrichment (6-mer frequency, TF over GST control) in test [1]; 1.07 fold enrichment (6-mer frequency, TF over GST control) in test [2]; 1.19 fold enrichment (6-mer frequency, TF over GST control) in test [3]; 1.15 fold enrichment (6-mer frequency, TF over GST control) in test [4]; 1.12 fold enrichment (6-mer frequency, TF over GST control) in test [5]; 1.16 fold enrichment (6-mer frequency, TF over GST control) in test [6]. Moreover, the binding signal is 1.16 fold enrichment (6-mer frequency, TF over GST control) in test [7] and 1.21 fold enrichment (6-mer frequency, TF over GST control) in test [8].

Turning to CTTTCG, the binding signal in test [1] is 1.23 fold enrichment (6-mer frequency, TF over GST control); in test [2] it was 1.29 fold enrichment (6-mer frequency, TF over GST control); in test [3], 1.32 fold enrichment (6-mer frequency, TF over GST control); in test [4], 1.22 fold enrichment (6-mer frequency, TF over GST control); in test [5], 1.3 fold enrichment (6-mer frequency, TF over GST control); in test [6] it was 1.26 fold enrichment (6-mer frequency, TF over GST control). Further, the binding signal was 1.16 fold enrichment (6-mer frequency, TF over GST control) in test [7] and 1.23 fold enrichment (6-mer frequency, TF over GST control) in test [8].

As for CCCCGC, the binding signal in test [1] was 1.11 fold enrichment (6-mer frequency, TF over GST control); in test [2], 1.23 fold enrichment (6-mer frequency, TF over GST control); in test [3], 1.14 fold enrichment (6-mer frequency, TF over GST control); in test [4] it was 1.06 fold enrichment (6-mer frequency, TF over GST control); in test [5], 1.19 fold enrichment (6-mer frequency, TF over GST control); in test [6], 1.07 fold enrichment (6-mer frequency, TF over GST control). In addition, the binding signal in test [7] is 1.14 fold enrichment (6-mer frequency, TF over GST control); in test [8] it was 1.16 fold enrichment (6-mer frequency, TF over GST control).

For GAAGCA, the binding signal in test [1] was 1.24 fold enrichment (6-mer frequency, TF over GST control); in test [2], 1.18 fold enrichment (6-mer frequency, TF over GST control); in test [3] it was 1.32 fold enrichment (6-mer frequency, TF over GST control); in test [4] it was 1.33 fold enrichment (6-mer frequency, TF over GST control); in test [5], 1.37 fold enrichment (6-mer frequency, TF over GST control); in test [6], 1.4 fold enrichment (6-mer frequency, TF over GST control). Also, the binding signal in test [7] is 1.36 fold enrichment (6-mer frequency, TF over GST control); in test [8] it was 1.43 fold enrichment (6-mer frequency, TF over GST control).

Take GCCTCC: the binding signal in test [1] is 1.39 fold enrichment (6-mer frequency, TF over GST control); in test [2] it was 1.27 fold enrichment (6-mer frequency, TF over GST control); in test [3], 1.27 fold enrichment (6-mer frequency, TF over GST control); in test [4] it was 1.3 fold enrichment (6-mer frequency, TF over GST control); in test [5] it was 1.29 fold enrichment (6-mer frequency, TF over GST control); in test [6], 1.29 fold enrichment (6-mer frequency, TF over GST control). In addition, the binding signal was 1.24 fold enrichment (6-mer frequency, TF over GST control) in test [7] and 1.16 fold enrichment (6-mer frequency, TF over GST control) in test [8].

For CATGAT, the binding signal is 1 fold enrichment (6-mer frequency, TF over GST control) in test [1]; 1.13 fold enrichment (6-mer frequency, TF over GST control) in test [2]; 1.07 fold enrichment (6-mer frequency, TF over GST control) in test [3]; 1.01 fold enrichment (6-mer frequency, TF over GST control) in test [4]; 1.02 fold enrichment (6-mer frequency, TF over GST control) in test [5]; 1.1 fold enrichment (6-mer frequency, TF over GST control) in test [6]. Besides, the binding signal in test [7] was 1.09 fold enrichment (6-mer frequency, TF over GST control); in test [8], 1.09 fold enrichment (6-mer frequency, TF over GST control).

With CTGATG, the binding signal is 1.48 fold enrichment (6-mer frequency, TF over GST control) in test [1]; 1.53 fold enrichment (6-mer frequency, TF over GST control) in test [2]; 1.68 fold enrichment (6-mer frequency, TF over GST control) in test [3]; 1.5 fold enrichment (6-mer frequency, TF over GST control) in test [4]; 1.64 fold enrichment (6-mer frequency, TF over GST control) in test [5]; 1.64 fold enrichment (6-mer frequency, TF over GST control) in test [6]. Besides, the binding signal in test [7] was 1.74 fold enrichment (6-mer frequency, TF over GST control); in test [8], 1.72 fold enrichment (6-mer frequency, TF over GST control).

Consider TATCCC, for which the binding signal in test [1] is 1.52 fold enrichment (6-mer frequency, TF over GST control); in test [2], 1.52 fold enrichment (6-mer frequency, TF over GST control); in test [3] it was 1.47 fold enrichment (6-mer frequency, TF over GST control); in test [4], 1.72 fold enrichment (6-mer frequency, TF over GST control); in test [5], 1.53 fold enrichment (6-mer frequency, TF over GST control); in test [6], 2.05 fold enrichment (6-mer frequency, TF over GST control). The binding signal in test [7] is 1.62 fold enrichment (6-mer frequency, TF over GST control); in test [8], 1.51 fold enrichment (6-mer frequency, TF over GST control).

Source of the values: paper PMC7862700, “An all-to-all approach to the identification of sequence-specific readers for epigenetic DNA modifications on cytosine”.
